Screening results from PubChem BioAssay.
Sampled rows, rich in hits. Any-hit rate of the full collection: about 1.2%.
RGS7-Gao: RGS7-Galphao binding modulators, primary screen, biochemical, multiplexed bead flow cytometry; actives lie on both sides; Guanine nucleotide-binding protein G(o) subunit alpha (Homo sapiens), P09471; AID 1439, 2008; actives 0.35% (n = 220,000); binding response (% of control), % at 10 µM; in the data active = binding response below about 49% or above about 150%; inconclusive = no clear call, values can overlap the other calls; inactive = in between;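 note: fluorescent Galphao held in activated GDP-AlF4 state binding bead-coupled RGS7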
RGS16-Gao HTS: modulators of RGS16 binding to Galphao, primary screen, biochemical, human proteins, multiplexed bead flow cytometry; Regulator of G-protein signaling 16 (Homo sapiens) + Guanine nucleotide-binding protein …; bead-based flow cytometry RGS16-Galphao binding, fluorescence; actives lie on both sides; binding response (% of control), % at 10 µM; actives 0.38% (n = 220,000); AID 1441, 2008;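 note: Galphao activated by GDP with aluminum fluoride before binding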
Target sequence (O15492 whole entry, looked up): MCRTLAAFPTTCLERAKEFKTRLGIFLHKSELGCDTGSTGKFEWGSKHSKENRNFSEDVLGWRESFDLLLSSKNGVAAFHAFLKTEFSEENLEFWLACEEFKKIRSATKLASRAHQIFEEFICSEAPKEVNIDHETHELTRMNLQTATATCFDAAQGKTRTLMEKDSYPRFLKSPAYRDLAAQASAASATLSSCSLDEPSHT
Target sequence (P09471 whole entry, looked up): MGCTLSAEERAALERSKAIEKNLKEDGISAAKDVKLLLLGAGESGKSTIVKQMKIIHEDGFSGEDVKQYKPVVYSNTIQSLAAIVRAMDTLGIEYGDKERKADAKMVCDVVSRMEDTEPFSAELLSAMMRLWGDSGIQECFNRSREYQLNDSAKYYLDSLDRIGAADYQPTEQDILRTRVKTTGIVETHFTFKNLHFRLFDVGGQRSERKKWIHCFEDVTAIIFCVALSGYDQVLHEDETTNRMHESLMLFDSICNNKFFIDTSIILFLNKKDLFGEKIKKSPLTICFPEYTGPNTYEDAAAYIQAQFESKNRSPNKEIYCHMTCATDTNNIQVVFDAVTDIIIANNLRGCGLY
RGS8-Gao reg: RGS8-Galphao binding modulators, primary screen, biochemical, multiplexed bead flow cytometry; actives lie on both sides; actives 0.34% (n = 220,000); response (percent of control binding), % at 10 µM; AID 1423, 2008; in the data active = response below about 60% or above about 140%; inactive = in between;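 note: Galphao activated as the GDP aluminium fluoride complex binding bead-coupled RGS8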
RGS4-Gao reg: modulators of RGS4 binding to Galphao, primary screen, biochemical, multiplexed bead flow cytometry; binding response (% of control), % at 10 µM; actives 0.33% (n = 220,000); actives lie on both sides; Guanine nucleotide-binding protein G(o) subunit alpha (Homo sapiens), P09471; in the data active = binding response below about 49% or above about 150%; inactive = in between;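 note: fluorescent Galphao activated with aluminum fluoride binding bead-coupled RGS4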
Avidin fluor: green autofluorescence of compounds with avidin beads – biophysical, 488/530 nm, flow cytometry, artefact control, profiling panel | actives 0.38% (n = 220,000) | compound fluorescence 488/530 nm; active compounds read high | fluorescence (KMESF) at 10 µM | AID 1775, 2009; in the data active = fluorescence above about 47
GSH bead fluor: compound fluorescence on glutathione beads, profiling panel, artefact control, biophysical, 488/530 nm, flow cytometry; GSH beads flow cytometry, compound fluorescence 488/530 nm; active compounds read high; fluorescence (KMESF) at 10 µM; actives 0.25% (n = 190,000); in the data active = fluorescence above about 89;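 note: glutathione beads carrying GST-tagged Bcl family fusion proteins plus one bare bead set; values are compound well signal with DMSO vehicle wells as background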
RGS-Gao: modulators of RGS–Galpha-o binding, primary screen, biochemical, multiplexed beads, flow cytometry, RGS4/7/8/16/19 | multiplexed bead flow cytometry | AID 1504, 2009 | shares compounds with RGS16-Gao HTS | actives 99% (n = 1,600) | RGS4–Galpha-o binding response, % at 10 µM;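 note: fluorescently labeled Galpha-o bound to GDP with aluminium fluoride binding biotinylated RGS beads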
Avidin counter: disruption of biotin probe capture by avidin, counter-screen for RGS protein interaction modulators, biochemical, flow cytometry, bead-based; shares compounds with RGS16-Gao HTS; streptavidin beads, fluorescein-biotin binding; inhibition, % at 10 µM; 1,700 tested, under 10 active; AID 1783, 2009;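 active = inhibition above 50%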;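 note: median green fluorescence of gated singlet beads compared with DMSO control wells; 0% = DMSO wells and 100% = complete loss of bead fluorescence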
RGS8-Gao single: RGS8-Galphao binding modulators, confirmation, biochemical, multiplexed bead flow cytometry, single concentration | actives 3% (n = 1,700) | shares compounds with RGS16-Gao HTS | binding response (% of control), % at 10 µM | AID 1836, 2009 | bead-based flow cytometry RGS8-Galphao binding, fluorescence; actives lie on both sides; in the data active = binding response below about 72% or above about 130%; inactive = in between;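 note: Galphao activated as GDP AlF4 complex before binding bead RGS8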
RGS7-Gao confirm: RGS7-Galphao binding modulators, confirmation, biochemical, multiplexed bead flow cytometry, single concentration; shares compounds with RGS16-Gao HTS; actives 7.8% (n = 1,700); bead-based flow cytometry RGS7-Galphao binding; actives lie on both sides; response (percent of control binding), % at 10 µM; AID 1837, 2009; in the data active = response below about 75% or above about 130%; inactive = in between;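 note: fluorescent Galphao activated with GDP and aluminum fluoride binding bead-coupled RGS7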
RGS16-Gao single: modulators of RGS16-Galphao protein binding, confirmation, biochemical, single concentration, multiplexed bead flow cytometry | bead-based flow cytometry; actives lie on both sides | shares compounds with RGS16-Gao HTS | actives 4% (n = 1,700) | response (% of control binding), % at 10 µM; in the data active = response below about 74% or above about 130%; inactive = in between;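 note: Galphao activated as the GDP aluminium fluoride complex binding bead-coupled RGS16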
RGS4-Gao confirm: modulators of RGS4-Galphao protein binding, confirmation, biochemical, single concentration, multiplexed bead flow cytometry; shares compounds with RGS16-Gao HTS; actives lie on both sides; binding response (% of control), % at 10 µM; actives 4% (n = 1,700); AID 1840, 2009; in the data active = binding response below about 74% or above about 130%; inactive = in between
RGS19-Gao conf: regulators of RGS19-Galphao binding, confirmation, biochemical, single point, multiplexed bead flow cytometry; bead-based flow cytometry RGS19-Galphao binding; actives lie on both sides; shares compounds with RGS16-Gao HTS; response (percent of control binding), % at 10 µM; actives 5% (n = 1,700); in the data active = response below about 50% or above about 160%; inactive = in between;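 note: 100% = no compound control and 0% = blank background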
The depositor's hits bear a star; u = inconclusive; x = no result given; [ ] = another dose, or the depositor's remark. Unless noted, the rule behind the calls is not given here.

SMILES | RGS7-Gao | RGS16-Gao HTS | RGS8-Gao reg | RGS4-Gao reg | Avidin fluor | GSH bead fluor | RGS-Gao | Avidin counter | RGS8-Gao single | RGS7-Gao confirm | RGS16-Gao single | RGS4-Gao confirm | RGS19-Gao conf
COc1cc(NC(=O)CS(=O)(=O)c2ccc(C)cc2)cc(OC)c1OC | 101.1 | 100.7 | 99.7 | 101.7 | 15 | 33 | x | x | x | x | x | x | x
CCOC(=O)N1CN(C(=O)OCC)CN(C(=O)OCC)C1 | u | -22.4* | 5.2* | -37.6* | -2 | x | x | -1.1 | 88.7 | 74.1* | 81.8 | 83.1 | 68.8
CCOC(=O)C1(Cc2ccccc2)CCN(Cc2cn[nH]c2-c2ccccc2)CC1 | 104.0 | 148.1 | 114.5 | 103.8 | 8 | 9 | x | x | x | x | x | x | x
Cc1ccc(S(=O)(=O)Nc2ccccc2/C=N/c2nc3ccccc3n2C)cc1 | x | 102.0 | 102.3 | 100.2 | 5 | 9 | x | 0.4 | 98.3 | 99.6 | 98.6 | 95.1 | 104.9
Cc1ccccc1-n1c(-c2ccncc2)n[nH]c1=S | 88.2 | 18.2* | 64.1 | 91.1 | 13 | 11 | 91.1* | 0.2 | 106.5 | 111.2 | 106.9 | 109.6 | 100.6
COc1ccc(C(CC(=O)O)NS(=O)(=O)c2ccc(C)cc2)cc1OC (stereo unspecified) | 11.8* | 12.5* | 12.4* | 20.9* | 0 | 36 | x | -0.5 | 100.0 | 98.2 | 98.2 | 99.8 | 99.1
CCN1C(=O)CCC(C(=O)O)C1c1ccc(OC)cc1 (stereo unspecified) | u | 100.1 | 99.8 | 97.4 | 7 | x | x | x | x | x | x | x | x
COC(=O)Cc1ccc(NC(=O)c2ccccc2Br)cc1 | u | 24.2* | 28.4* | 32.8* | 3 | 16 | x | 0.2 | 98.5 | 98.3 | 99.7 | 97.5 | 99.0
Cc1cc(C)c(S(=O)(=O)Nc2ccc(O)cc2)c(C)c1 | 117.7 | 292.8 | 141.2*[activator] | 126.2 | 7 | 15 | 126.2* | 0.5 | 100.1 | 99.0 | 101.4 | 100.6 | 99.4
COc1ccc(OC(C)C(=O)N2CCCc3ccccc32)cc1 (stereo unspecified) | u | 94.5 | 96.0 | 95.1 | 8 | 14 | x | x | x | x | x | x | x
O=C(/C=C/c1cccc([N+](=O)[O-])c1)NCCSCc1ccc(Cl)cc1 | 98.2 | 100.2 | 101.8 | 103.0 | 12 | 12 | x | x | x | x | x | x | x
COCCCNCCCOc1ccc(C)cc1Br | 102.5 | 123.4 | 111.7 | 100.3 | 10 | 7 | x | x | x | x | x | x | x
